# Screening results: PubChem, National Center for Advancing Translational Sciences (NCATS)
# PLK1 PBD inh = inhibitors of human PLK1 polo-box domain binding; P53350; Plk1 PBD binding of FITC phosphopeptide, fluorescence polarization; Potency, µM, for the others: max response, negative = inhibition, usual class: inhibitors; 2.8% of 360,000 active; AID 720504; also: series mostly up to about 57 µM; % is scaled to controls: 0 for no effect and ±100 for the full control effect; nearly all actives have a fitted effect of over 65% in size
# GLS inh = blocks human kidney-isoform glutaminase activity. 0.21% of 410,000 active. Potency, µM (titrated, usually from 45.5 µM), for inactives: top-dose activity change, negative = inhibition, usual class: inhibitors. GLS enzymatic activity, qHTS titration; also: % is scaled to controls: 0 for no effect and ±100 for the full control effect
#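 hKGA in 45 mM KH2PO4 pH 8.2, 0.02% Tween-20 with pin-transferred compounds; 1 mM L-glutamine (stock) plus glutamate oxidase/HRP/Amplex Red coupling added. Fluorescence read initially and after 30 min at RT.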
# Mito fusion act = blocks mitochondrial division or promotes mitochondrial fusion; S. cerevisiae fusion-defective mutant growth rescue, CellTiterGlo 48 h; Potency, µM (highest dose often 46.1 µM), inactives show top-dose growth rescue (activation), usual class: activators; 0.23% of 320,000 active; also: % of control where 0% means no effect; nearly all actives have a fitted effect of over 45% in size
#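 S. cerevisiae fusion-defective temperature-sensitive mutants (e.g. fzo1-1, mgm1-5) grown 48 h at 37C in YPEG (ethanol/glycerol non-fermentable) medium with 23 nl compound per well; growth rescue read as CellTiterGlo luminescence.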
# PKM2 act = activators of human pyruvate kinase M2. purified PKM2, Kinase-Glo ATP luminescence, activation; response scale: 0% is enzyme alone, no compound. Potency, µM (titrated, usually from 57.5 µM), for the others: at the highest dose activation, most hits filed as activators. 0.34% of 260,000 active; also: % is scaled to controls: 0 for no effect and ±100 for the full control effect; nearly all actives have a fitted effect of over 55% in size
#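 ATP formation by purified human PK-M2, quantified via coupled luciferase luminescence after 1 h at room temperature with 0.1 mM ADP and 0.5 mM PEP final.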
# VDR inhibitor = blocks the human vitamin D receptor | P11473 | VDR-SRC2-3 peptide fluorescence polarization, 2 h | Potency, µM, for the others: max response, negative = inhibition, actives largely listed as inhibitors | 0.93% of 400,000 active | AID 504847; also: % is scaled to controls: 0 for no effect and ±100 for the full control effect
# Target sequence (P11473 whole entry, looked up): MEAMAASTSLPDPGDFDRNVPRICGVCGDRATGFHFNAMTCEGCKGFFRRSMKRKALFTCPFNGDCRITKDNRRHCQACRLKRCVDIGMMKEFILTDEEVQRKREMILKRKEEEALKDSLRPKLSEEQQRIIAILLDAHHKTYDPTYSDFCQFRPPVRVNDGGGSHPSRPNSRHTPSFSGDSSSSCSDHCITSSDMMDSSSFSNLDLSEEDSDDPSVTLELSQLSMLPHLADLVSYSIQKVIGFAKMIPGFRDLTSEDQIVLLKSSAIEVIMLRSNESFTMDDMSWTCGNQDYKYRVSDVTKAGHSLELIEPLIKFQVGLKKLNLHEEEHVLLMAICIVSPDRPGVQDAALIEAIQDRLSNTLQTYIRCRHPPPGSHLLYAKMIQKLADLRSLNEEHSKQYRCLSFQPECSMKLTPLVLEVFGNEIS
#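 Two reagent solutions held at 4 deg C in the dark were dispensed, compounds pinned at 23 nl, and the mixture incubated 2 h at room temperature. Read-out: fluorescence polarization of VDR–SRC2-3 peptide binding.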
# KAT2A inh = GCN5L2 (KAT2A) acetyltransferase inhibition; GCN5L2 HAT assay, ThioGlo1 CoA-SH fluorescence; Potency, µM (highest dose often 58.9 µM), inactives show at the top dose activity change, negative = inhibition, hits mostly inhibitors; AID 504327; Q92830; 0.21% of 390,000 active; also: % is scaled to controls: 0 for no effect and ±100 for the full control effect
#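 Fluorescence readout, Ex340nm/Em540nm: ThioGlo1 (50uM final) reacts with free CoA thiol released as 20nM GCN5L2 acetylates H3(1-25) peptide (75uM) using acetyl-CoA (70uM). Compound and enzyme sat 15 min beforehand; 20 min room-temperature reaction.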
# * marks the source's active call; other numbers are inactive results; ? = inconclusive; . = not tested or not shown; ! = a repeat was not active; [ ] = another dose, or the depositor's remark. An excerpt weighted towards active compounds, which were near 3.4% of everything screened. Calls follow the shape of the dose curve; as a rule, active = well fitted curve in the direction sought with a large enough effect; inconclusive = small, poorly fitted or top-dose-only effect, or another doubt; inactive = no such curve, though single readings can be large; an effect the other way counts as inactive or inconclusive. Potency is read from the fitted curve at half-maximal effect.
SMILES,PLK1 PBD inh,GLS inh,Mito fusion act,PKM2 act,VDR inhibitor,KAT2A inh
C=C(CCC(=O)c1ccccc1)C(=O)c1ccccc1,-12%,-9%,3%,2%,45µM*,2%
NC1=CC(=O)C(=O)c2ccccc21,-22%,3%,.,.,45µM*,.
COc1ccc(CNC(=O)CC2C[C@H](C(=O)N3CCOCC3)[C@@]3(CCC4CCCC4)c4[nH]c5ccccc5c4CCN3C2=O)cc1OC (stereo partly specified),-18%,2%,.,.,-25%,-9%
COc1ccc(CC(=O)N2CCOCC2)cc1OC,-2%,11%,-3%,-8%,6%,-4%
N#CC1c2ccccc2C=CN1C(=O)N(c1ccccc1)c1ccccc1 (stereo unspecified),4%,-17%,.,.,71µM*,.
COc1ccc(NC(=O)CN2CCN(c3ccc(F)cc3)CC2)cc1,30µM*,30%,-8%,.,-52%,-10%
Cc1ccc(Sc2oc(/C=N/n3cnnc3)cc2Br)cc1,-10%,8.9µM*,0%,-3%,10%,2%
CCOC(=O)CSc1nc2c(c(=O)[nH]c(=O)n2C)n1CCc1ccccc1,1%,0%,-1%,-6%,8%,-2%
CCCCCCCc1cc2ccccc2c(=O)o1,.,.,.,.,-5%,.
COc1ccc(C)cc1NS(=O)(=O)c1cc2c3c(c1)CC(=O)N3CCC2,.,9%,.,.,14%,-6%
Cc1ccsc1C(=O)N(CC(C)C)c1c(N)n(Cc2ccccc2)c(=O)[nH]c1=O,-7%,15%,-4%,0%,-5%,2%
CCOc1ccc(C(=S)NC2CCCCC2)cc1OCC,6µM*,-17%,-10%,-26%,40µM*,-16%
CN1/C(=C\C(=O)COC(=O)c2ccccc2O)C(C)(C)c2ccccc21,-1%,3%,3%,-1%,4%,-9%
Cc1ccc(-c2csc(NC(=O)CCCc3cccs3)n2)cc1,17µM*,40%,-2%,6%,-14%,3%
O=C(CSc1nnc2c(n1)[nH]c1ccccc12)OCc1ccccc1,0%,7%,2%,0%,13%,-4%
Cc1ccc(C)c(NC(=S)Nc2cccc3cnccc23)c1,?,2%,0%,-3%,-26%,1%
Cc1c(C(=O)NN2CCCCC2)nn(-c2ccc(Cl)cc2Cl)c1-c1ccc(Cl)cc1,.,18%,.,.,?,34%
CCOC(=O)c1c2c(n(Cc3ccccc3)c1C)C(=O)C(=O)c1ccccc1-2,-7%,-6%,.,.,50µM*,.
Cc1nc2c(C(=O)NCc3ccccc3)cnn2c(C)c1Cc1ccc(F)cc1,.,13µM*,.,.,3%,-1%
COc1ccccc1NS(=O)(=O)c1cccc(-n2c(O)c(C=Nc3ccccc3C(=O)O)c3ccccc3c2=O)c1,30µM*,-12%,-1%,-1%,-18%,?
COc1cc2nc(N3CCCN(C)CC3)nc(NC3CCN(Cc4ccccc4)CC3)c2cc1OC,.,.,11%,.,-8%,?
COC(=O)c1sccc1NC(=O)Nc1ccc(C)cc1,-4%,3%,-3%,-37%,1%,-3%
Cc1cnc(CNc2ncncc2-c2ccccc2C)cn1,.,.,.,.,-24%,0%
Cc1nn(C)c(C)c1S(=O)(=O)N1CCCC(C(=O)NC2CCCCCC2)C1 (stereo unspecified),27µM*,-4%,-3%,2%,?,2%
CCN1CCN(C(=S)c2ccc([N+](=O)[O-])cc2)CC1,12µM*,2%,-5%,1%,71µM*,-5%
SMILES,PLK1 PBD inh,GLS inh,Mito fusion act,PKM2 act,VDR inhibitor,KAT2A inh
CCCN(CC(=O)Nc1ccccc1C)C(=O)COc1c(C)cccc1C,0%,2%,-4%,.,2%,-1%
NC(=O)c1c(NC(=O)c2noc3c2CCCC3)sc2c1CCCC2,.,-11%,.,.,50µM*,-26%
CCCCC(=O)Nc1sc2c(c1C#N)CC(C)(C)OC2,27µM*,?,3%,-2%,79µM*,2%
COc1cc(C2Nc3ccccc3C(=O)N2c2ccccc2OC)ccc1O (stereo unspecified),-7%,33%,-2%,-13%,-6%,-9%
Cc1nc(C)c(C(=O)N/N=C/c2ccco2)s1,-7%,-7%,12%,0%,1%,-14%
O=C(Nc1ccc(S(=O)(=O)Nc2cnc3ccccc3n2)cc1)c1ccc(Cl)cc1Cl,-14%,0%,.,.,-16%,.
O=C(CCS(=O)(=O)c1nc(-c2cccs2)cc(C(F)(F)F)n1)Nc1ccc(OC(F)(F)F)cc1,.,6%,.,.,14µM*,-6%
Cc1nnc(SCc2ccc([N+](=O)[O-])cc2)o1,3.8µM*,?,3%,0%,?,19%
COc1ccccc1NC(=O)CCCCC(=O)Nc1ccccc1OC,-9%,0%,-1%,-1%,-13%,-2%
CC(=O)Nc1nc(C)c(-c2csc(Nc3ccc(O)cc3)n2)s1,-29%,8%,4%,7%,89µM*,0%
COc1ccccc1CNc1nc2c(S(=O)(=O)c3ccccc3)nnn2c2ccc(Cl)cc12,.,0%,.,.,-6%,25µM*
O=C(NCc1cccs1)c1ccc2sc([C@@H]3O[C@H](CO)[C@H](O)[C@H](O)[C@H]3O)nc2c1,2%,1%,.,.,.,.
N#CCCn1c(=S)[nH]c2ccccc21,?,19%,0%,1%,3%,3%
O=C(CSc1nc(-c2ccccc2)nc2c1Cc1ccccc1O2)Nc1ccccc1,.,.,-1%,0%,.,-8%
Cn1cc(C(=O)NCc2ccc(F)cc2)cn1,24µM*,0%,2%,2%,1%,0%
O=C(c1ccc(-c2ccc([N+](=O)[O-])cc2)o1)N1CCCCCCC1,24µM*,6%,29%,.,35µM*,-13%
O=c1onc2cnc3ccccc3n12,.,.,9.2µM*,.,?,-7%
